Format in all cases: functional
For test [1], the target named is Solute carrier family 2, facilitated glucose transporter member 1 (Homo sapiens) (UniProt P11166). Put plainly: ST_JUDE_LEISH: Cytotoxicity at 2uM final concentration against transgenic Leishmania Mexicana promastigotes LmGLUT1 that are glucose transport deficient and complemented with the human glucose transporter GLUT1. Activity is measured by DNA content using SYBR green in vitro.

The target in test [2] is Hexose transporter 1 (Plasmodium falciparum) (UniProt O97467). The test can be described thus: ST_JUDE_LEISH: Cytotoxicity at 2uM final concentration against transgenic Leishmania Mexicana promastigotes LmPfHT that are glucose transport deficient and complemented with the Plasmodium falciparum hexose transporter. Activity is measured by DNA content using SYBR green in vitro.

The target in test [3] is Glucose transporter (Leishmania mexicana) (UniProt O61059). Put plainly: ST_JUDE_LEISH: Cytotoxicity at 2uM final concentration against transgenic Leishmania Mexicana promastigotes LmGT2 that are glucose transport deficient and complemented with the L. Mexicana glucose transporter 2. Activity is measured by DNA content using SYBR green in vitro.

Molecules are shown by their SMILES.

Sequence of Solute carrier family 2, facilitated glucose transporter member 1 (Homo sapiens) (P11166 whole entry): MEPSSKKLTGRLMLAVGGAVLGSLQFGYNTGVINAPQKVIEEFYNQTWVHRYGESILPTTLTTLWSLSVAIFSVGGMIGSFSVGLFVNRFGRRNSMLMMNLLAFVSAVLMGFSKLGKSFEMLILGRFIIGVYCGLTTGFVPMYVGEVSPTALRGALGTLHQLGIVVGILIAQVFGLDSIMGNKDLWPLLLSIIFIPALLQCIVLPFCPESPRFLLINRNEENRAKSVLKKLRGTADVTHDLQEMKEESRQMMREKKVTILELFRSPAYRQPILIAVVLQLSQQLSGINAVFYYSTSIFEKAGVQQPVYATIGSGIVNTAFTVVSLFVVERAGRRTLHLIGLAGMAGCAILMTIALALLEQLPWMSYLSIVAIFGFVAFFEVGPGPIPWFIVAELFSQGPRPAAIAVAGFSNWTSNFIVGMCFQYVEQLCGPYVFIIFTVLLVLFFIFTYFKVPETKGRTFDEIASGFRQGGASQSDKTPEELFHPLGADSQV

One may read the inhibition as the drop in the measured response relative to a control, in per cent. In the case of `CS(=O)(=O)Nc1cccc(-c2cnc3[nH]cc(-c4cc(N)cc(C(=O)O)c4)c3c2)c1`, the values for the inhibition in test [1], in test [2] and in test [3] were 0.76%, 1.94% and -0.41%, respectively.
In the same order, the values of `CCCC(=O)NC(NC(=S)Nc1ccc([N+](=O)[O-])cc1)C(Cl)(Cl)Cl` (stereo not drawn) are -1.2%, -0.54% and -0.01%.
In the same order, the values of `CC(=O)Nc1ccc(OCCCN(Cc2ccccc2C(F)(F)F)c2ccc(C(F)(F)F)c(C#N)c2)c(Cl)c1` are 6.79%, 5.68% and 1.94%.
For `COc1c(OC)c(OC)c2ccccc2c1CNCCCCCCNCc1c(OC)c(OC)c(OC)c2ccccc12` the same measures were 7.56%, 7.58% and 0.02%.
For the molecule `Cc1cc(N[C@@H](Cc2ccccc2)C(=O)NCc2cccs2)nc(NCCc2ccc(F)cc2)n1`, the figures for the inhibition in test [1], in test [2] and in test [3] were 8.62%, 8.93% and 4.14%, respectively.
In the same order, the values of `O=C(/C=C/c1ccc(Br)cc1)NCCCCCN1CCC(c2c[nH]c3ccccc23)CC1` are 25.2%, 17.3% and 12.7%.
For `CC(Cc1ccc(C(=O)N2CCN(C(=O)c3ccc(CC(C)NCCc4cccc(Cl)c4)cc3)CC2)cc1)NCCc1cccc(Cl)c1` (stereo not drawn) the same measures were 6.51%, 3.6% and 5.54%.
In the same order, the values of `N=C(N)c1ccc(NCc2cccc(C(=O)O)c2)cc1` are 1.02%, 1.06% and 3.66%.
For `COc1ccc(-n2ccnc2SCC(=O)Nc2cc(Cl)ccc2OC)c(OC)c1`, the inhibition in test [1] was 2.64%; in test [2], -0.3%; in test [3] it was 4.9%.
For `Cc1cccc2nc(-c3ccc(-c4cccc(CNC(C)C)c4)s3)[nH]c12` the same measures were 2.58%, 1.37% and 3.77%.
In the same order, the values of `Oc1c(Br)cc2oc3c(c2c1CNCc1ccccc1)CCCC3` are -0.72%, -0.92% and -0.81%.
For `N#Cc1ccc2c(c1)CN(CCC1CCC(NC(=O)c3cc4ccccc4cc3N)CC1)CC2` (stereo not drawn) the same measures were 5.84%, 5.45% and 3.13%.
For `Cc1cc(NCc2ccccc2)nc(NCc2ccccc2)n1`, the inhibition is 11.8% in test [1], 5.78% in test [2] and 4.43% in test [3].
For `CCOc1cc(OCC)c2ccccc2c1CNCCCCCCNCc1c(OCC)cc(OCC)c2ccccc12` the same measures were 83.2%, 50.7% and 56.7%.
`COc1cc(C(=O)NC2CCN(Cc3ccccc3)CC2)ccc1-c1nc2c(Cl)cc(C(F)(F)F)cc2[nH]1`: the inhibition in test [1] was 5.51%; in test [2] it was 3.32%; in test [3] it was 3.49%.
In the same order, the values of `CC(C)COc1ccc(Cl)cc1Cc1ccc(-c2nc3cnc4ccccc4c3[nH]2)o1` are 3.89%, 2.77% and 2%.
For `COc1cccc2cc(C(=O)N[C@@H](CC(C)C)C(=O)N[C@H](/C=N/N(C)C(=O)OC(C)(C)C)CC(=O)OC(C)(C)C)oc12` the same measures were 2.84%, 3.79% and 3.79%.
For `COc1cccc(Nc2nc(Nc3cccc(C#N)c3)cc(-c3ccncc3)n2)c1` the same measures were 3.83%, 4.95% and 1.57%.
For the molecule `CCNc1cc(C(=O)N[C@@H](Cc2ccccc2)[C@H](O)CNCc2cccc(OC)c2)c(OC)c(N2CCCCS2(=O)=O)c1`, the inhibition in test [1] was 1.6%; in test [2] it was 2.79%; in test [3] it was 2.16%.
For `Cc1ccc(NC(=O)NCCCCCN2CCC(c3c[nH]c4ccccc34)CC2)cc1I` the same measures were 3.96%, 3.64% and 3.15%.
For `O=C(Nc1cccc(-c2cccc(-c3nc4cc(C(F)(F)F)ccc4[nH]3)c2)c1)c1ccoc1` the same measures were 10.4%, 10.1% and 8.15%.
In the same order, the values of `CCCCCCn1ccc2c3c(N)nc(N)nc3ccc21` are 104%, 101% and 102%.
As to `Cc1ccc(C)c2c1[nH]c1ccc(C3=NCCN3)cc12`, the inhibition in test [1] was found to be 0.89%; in test [2] it was 1.39%; in test [3] it was 1.4%.
On to `CCNC(=O)Nc1cccc(-c2cccc(-c3nc4cc(C(F)(F)F)ccc4[nH]3)c2)c1`, for which the values for the inhibition in test [1], in test [2] and in test [3] were 10%, 7.8% and 7.55%, respectively.
In the same order, the values of `CC(C)c1ccc(-c2noc(SCC(=O)N3CCCCC3C)n2)cc1` (stereo not drawn) are -2.1%, 1.89% and -2.55%.
Consider `CCCCN(CCCC)CCCCCCNc1c2ccccc2nc2ccccc12`, for which the figures for the inhibition in test [1], in test [2] and in test [3] were 28%, 22.7% and 18.2%, respectively.
In the same order, the values of `Cc1cccc(-c2nn(-c3ccccc3)c3[nH]c(=O)c(CN4CCSCC4)cc23)c1` are -2.69%, -2.03% and 1.18%.
For `Clc1ccc2nnc(-c3c(Cl)cccc3Cl)n2n1` the same measures were 6.63%, 4.09% and 2.05%.
In the same order, the values of `COc1ccc(OCC(=O)Nc2cc(-c3nc4ccccc4[nH]3)ccc2Cl)cc1` are 6.17%, 6.14% and 3.14%.
For the molecule `COc1ccc2nccc([C@@H](O)CN3CCC(NCc4ccc5cccc(O)c5n4)CC3)c2c1`, the inhibition in test [1] worked out at 7.73%; in test [2] it was 7.94%; in test [3] it was 3.46%.
For `Cc1cc2c(cc1C(F)(F)F)N(C(=O)Nc1ccc(OCCN(C)C)c(C(F)(F)F)c1)CC2` the same measures were 2.99%, 2.92% and 0.83%.
In the same order, the values of `CCCCN(CCCC)CCNC(=O)c1ccc(-c2nc3cc(Cl)ccc3[nH]2)c(OCC)c1` are 4.49%, 2.11% and 4.26%.
In the same order, the values of `CCCCCCCNC(=O)NCC1CCCN(CCCCCNC(=O)/C=C/c2ccc(Cl)c(Cl)c2)C1` (stereo not drawn) are 1.71%, 4.27% and 2.15%.
With `Cc1ccc(Cn2ncc(N3CCCNCC3)c(Cl)c2=O)cc1NC(=O)Nc1ccc(-c2ccccc2)cc1`, the inhibition in test [1] came to 3.82%; in test [2], 4.05%; in test [3] it was 4.8%.
For `Nc1c2c(nc3ccc(Oc4ccc(Br)cc4Br)cc13)CCCC2` the same measures were 81.2%, 84.6% and 57.4%.
For `CN1CCN(Cc2ccc(-c3cccc(-c4nc5ccccc5[nH]4)c3)cc2)CC1` the same measures were 1.13%, 0.78% and -2.4%.

For the origin of these results see ChEMBL document CHEMBL3433997, “St. Jude Leishmania screening dataset” (2016).
